About 410 targets per protein were measured; listed, in parts, are those with the strongest signals and a random draw of the rest.
Tests used:
Assay in all cases: glycan array binding signal (z-score within array); higher = stronger binding
Conditions in all cases: glycan notation: IUPAC condensed, linker removed
[1] = target: Fuc(a1-2)Gal(b1-4)GlcNAc(b1-2)Man(a1-3)[Fuc(a1-2)Gal(b1-4)GlcNAc(b1-2)Man(a1-6)]Man(b1-4)GlcNAc(b1-4)GlcNAc
In short: (§1)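 The binding signal is a Z-score computed within each array. Data were drawn from 3228 arrays in the Consortium for Functional Glycomics database, restricted to those with a known protein sequence. Scores were averaged over arrays of the same protein sequence at different concentrations or buffers, and over linkers, and negative values can be taken as non-binding.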

[2] = target: Fuc(a1-2)Gal6S(b1-4)Glc6S
In short: as §1

[3] = target: Fuc(a1-2)Gal6S(b1-4)GlcNAc
In short: as §1

[4] = target: Fuc(a1-2)[GalNAc(a1-3)]Gal(b1-4)Glc
In short: as §1

[5] = target: Fuc(a1-3)[Gal(b1-4)]GlcNAc6S
In short: as §1

[6] = target: Gal(a1-3)[Gal(a1-4)]Gal(b1-4)GlcNAc
In short: as §1

[7] = target: Gal(a1-4)GlcNAc
In short: as §1

[8] = target: Gal(b1-3)GalNAc(a1-3)[Fuc(a1-2)]Gal(b1-4)GlcNAc
In short: as §1

[9] = target: Gal(b1-3)GlcNAc(b1-2)Man(a1-3)[Gal(b1-3)GlcNAc(b1-2)Man(a1-6)]Man(b1-4)GlcNAc(b1-4)GlcNAc
In short: as §1

[10] = target: Gal(b1-4)GlcNAc
In short: as §1

[11] = target: Gal3S(b1-3)GlcNAc
In short: as §1

[12] = target: Gal3S4S(b1-4)GlcNAc
In short: as §1

[13] = target: GalNAc(b1-3)Gal
In short: as §1

[14] = target: GlcNAc(a1-4)Gal(b1-4)GalNAc
In short: as §1

[15] = target: GlcNAc(b1-4)[GlcNAc(b1-6)]GalNAc
In short: as §1

[16] = target: GlcNAc(b1-6)Gal(b1-4)GlcNAc
In short: as §1

[17] = target: GlcNAc3Prop(b1-4)GlcNAc
In short: as §1

[18] = target: GlcNAc6S(b1-3)Gal(b1-4)GlcNAc
In short: as §1

[19] = target: Kdn(a2-6)Gal(b1-4)GlcNAc
In short: as §1

[20] = target: Neu5Ac(a2-3)Gal(b1-3)[Fuc(a1-4)]GlcNAc
In short: as §1

[21] = target: Neu5Ac(a2-3)Gal(b1-4)GlcNAc(b1-2)Man(a1-3)[Neu5Ac(a2-6)Gal(b1-4)GlcNAc(b1-2)Man(a1-6)]Man(b1-4)GlcNAc(b1-4)GlcNAc
In short: as §1

[22] = target: Neu5Ac(a2-3)Gal(b1-4)GlcNAc(b1-3)GalNAc
In short: as §1

[23] = target: Neu5Ac(a2-3)Gal(b1-4)[Fuc(a1-3)]GlcNAc(b1-6)[Neu5Ac(a2-3)Gal(b1-3)]GalNAc
In short: as §1

[24] = target: Neu5Ac(a2-3)[GalNAc(b1-4)]Gal(b1-4)GlcNAc
In short: as §1

[25] = target: Neu5Ac(a2-6)Gal(b1-4)GlcNAc(b1-2)Man(a1-3)[GlcNAc(b1-2)Man(a1-6)]Man(b1-4)GlcNAc(b1-4)GlcNAc
In short: as §1

[26] = target: Neu5Ac(a2-6)Gal(b1-4)GlcNAc(b1-2)Man(a1-6)[Man(a1-3)]Man(b1-4)GlcNAc(b1-4)GlcNAc
In short: as §1

[27] = target: Neu5Ac(a2-8)Neu5Ac(a2-8)Neu5Ac
In short: as §1

B1: 4F2hc (Homo sapiens), P08195 (protein)
chain: WWHTGALYRIGDLQAFQGHGAGNLAGLKGRLDYLSSLKVKGLVLGPIHKNQKDDVAQTDLLQIDPNFGSKEDFDSLLQSAKKKSIRVILDLTPNYRGENSWFSTQVDTVATKVKDALEFWLQAGVDGFQVRDIENLKDASSFLAEWQNITKGFSEDRLLIAGTNSSDLQQILSLLESNKDLLLTSSYLSDSGSTGEHTKSLVTQYLNATGNRWCSWSLSQARLLTSFLPAQLLRLYQLMLFTLPGTPVFSYGDEIGLDAAALPGQPMEAPVMLWDESSFPDIPGAVSANMTVKGQSEDPGSLLSLFRRLSDQRSKERSLLHGDFHAFSAGPGLFSYIRHWDQNERFLVVLNFGDVGLSAGLQASDLPASASLPAKADLLLSTQPGREEGSPLELERLKLEPHEGLLLRFPYAA
glycan array binding signal (z-score) [1]: -0.399
glycan array binding signal (z-score) [2]: -0.953
glycan array binding signal (z-score) [3]: -1.01
glycan array binding signal (z-score) [4]: 6.38
glycan array binding signal (z-score) [5]: 2.68
glycan array binding signal (z-score) [6]: -0.32
glycan array binding signal (z-score) [7]: -0.668
glycan array binding signal (z-score) [8]: -0.507
glycan array binding signal (z-score) [9]: 3.66
glycan array binding signal (z-score) [10]: -0.318
glycan array binding signal (z-score) [11]: 0.65
glycan array binding signal (z-score) [12]: 3.95
glycan array binding signal (z-score) [13]: -0.631
glycan array binding signal (z-score) [14]: -1.21
glycan array binding signal (z-score) [15]: 0.848
glycan array binding signal (z-score) [16]: 0.103
glycan array binding signal (z-score) [17]: 0.691
glycan array binding signal (z-score) [18]: -1.04
glycan array binding signal (z-score) [19]: 0.863
glycan array binding signal (z-score) [20]: 1.08
glycan array binding signal (z-score) [21]: -0.878
glycan array binding signal (z-score) [22]: -0.993
glycan array binding signal (z-score) [23]: 3.35
glycan array binding signal (z-score) [24]: -0.5
glycan array binding signal (z-score) [25]: -0.141
glycan array binding signal (z-score) [26]: 5.26
glycan array binding signal (z-score) [27]: -0.566
